Measured values as given in ChEMBL document CHEMBL3433997, “St. Jude Leishmania screening dataset” (2016).

Legend:
Assay type in all cases: functional
[1] = molecular target: Solute carrier family 2, facilitated glucose transporter member 1 (Homo sapiens) (UniProt P11166); test: ST_JUDE_LEISH: Cytotoxicity at 2uM final concentration against transgenic Leishmania Mexicana promastigotes LmGLUT1 that are glucose transport deficient and complemented with the human glucose transporter GLUT1. Activity is measured by DNA content using SYBR green in vitro
[2] = molecular target: Hexose transporter 1 (Plasmodium falciparum) (UniProt O97467); test: ST_JUDE_LEISH: Cytotoxicity at 2uM final concentration against transgenic Leishmania Mexicana promastigotes LmPfHT that are glucose transport deficient and complemented with the Plasmodium falciparum hexose transporter. Activity is measured by DNA content using SYBR green in vitro
[3] = molecular target: Glucose transporter (Leishmania mexicana) (UniProt O61059); test: ST_JUDE_LEISH: Cytotoxicity at 2uM final concentration against transgenic Leishmania Mexicana promastigotes LmGT2 that are glucose transport deficient and complemented with the L. Mexicana glucose transporter 2. Activity is measured by DNA content using SYBR green in vitro

Chain of Solute carrier family 2, facilitated glucose transporter member 1 (Homo sapiens) (P11166 whole entry): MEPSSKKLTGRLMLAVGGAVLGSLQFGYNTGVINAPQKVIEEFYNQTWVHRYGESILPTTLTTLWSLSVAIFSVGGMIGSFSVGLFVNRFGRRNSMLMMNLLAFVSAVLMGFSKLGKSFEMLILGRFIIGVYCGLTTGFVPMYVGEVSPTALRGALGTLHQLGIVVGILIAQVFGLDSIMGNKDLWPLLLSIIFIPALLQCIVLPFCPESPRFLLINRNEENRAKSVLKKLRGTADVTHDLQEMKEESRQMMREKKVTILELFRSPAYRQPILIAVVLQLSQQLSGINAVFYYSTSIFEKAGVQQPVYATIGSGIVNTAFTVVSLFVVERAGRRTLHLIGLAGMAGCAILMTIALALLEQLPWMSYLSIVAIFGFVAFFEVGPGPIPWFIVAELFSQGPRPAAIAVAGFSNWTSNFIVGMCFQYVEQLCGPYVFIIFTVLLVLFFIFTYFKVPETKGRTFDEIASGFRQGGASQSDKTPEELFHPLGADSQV

SMILES	inhibition [1] [%]	inhibition [2] [%]	inhibition [3] [%]
Cc1cc(CNC(c2ccccc2)C2CCC2)cc(C)c1O (configuration not stated)	14.2	14.3	10.1
O=C(Nc1ccc(C(=O)OCC2CCCCC2)cc1)N[C@@H](Cc1ccc(O)cc1)C(=O)NC1CCN(Cc2ccc(O)cc2)C1 (some centres not stated)	3.7	2.04	3.42
CCCc1cc(Cc2cnc(N)nc2N)cc2c1OC(C)C2C (configuration not stated)	8.26	8.61	5.24
c1ccc2cc3c(Nc4ccc(N5CCCCC5)cc4)ccnc3cc2c1	2.76	4.37	2.3
CCN(CC)CCCNC(=O)/C(=C/C=C/c1cc2cc(Cl)c(Cl)cc2[nH]1)OC	7.56	11.3	7.84
CCCc1cc(C)ccc1OCCCON1C(NC(=O)OCC)=NC(NC(=O)OCC)=NC1(C)C	-0.11	1.76	-0.57
Cc1cccc(CN2CCC(CNC(=O)c3cc4c(-c5ccccc5F)nn(C)c4s3)CC2)c1	4.22	3.22	2.82
CCNc1cc(C(=O)N[C@@H](Cc2ccccc2)[C@H](O)CNCc2cccc(OC)c2C)cc(N2CCCCS2(=O)=O)c1	1.82	1.66	2.02
Fc1ccc2[nH]c(-c3ccccc3)nc2c1CN1CCC(N2CCCC2)CC1	-0.78	0.83	2.29
COC(=O)c1ccc(C(=O)NCCCCN2CCC(c3ccc4c(c3OC)CCCC4)CC2)cc1-c1ccc(C(F)(F)F)cc1	2.23	1.47	2.29
Cc1ccccc1N1CCN(c2ccc(C(=O)NC(C)C)cn2)CC1	0.52	-0.59	-1.79
c1cc(CN2CCCCC2)cc(-c2ccc(-c3nc4ccccc4[nH]3)s2)c1	4.86	1.16	-0.82
CN(C)c1ccc(-c2ccc(C(=O)NC3CCN(Cc4ccc5c(c4)OCCO5)CC3)s2)cc1	4.82	6.3	3.8
O=C(/C=C/c1ccc(Cl)c(Cl)c1)NCCCCCN1CCC(NC(=O)Nc2ccc(F)c(F)c2)CC1	-1.34	-0.67	-2.11
CC12CC3CC(C)(C1)CC(Nc1nc(N4CCOCC4)nc4ccccc14)(C3)C2	2.67	2.82	-0.7
Cc1cc(=NN=Cc2ccccc2Cl)c2cc(F)ccc2[nH]1	3.99	2.95	2.23
CCN(CC)CCNC(=O)/C(=C/C=C/c1cc2cc(Cl)c(Cl)cc2[nH]1)OC	2.44	-0.18	-1.46

SMILES	inhibition [1] [%]	inhibition [2] [%]	inhibition [3] [%]
Cc1cccc(C(=O)Nc2ccnc(N3CCCN(Cc4cccc(O)c4)CC3)c2)c1	-0.1	1.14	-0.7
Cc1c(CNCCCNc2cc(=O)c3ccccc3[nH]2)sc(C(F)=C(F)F)c1Br	6.84	5.03	5.8
NC1CCN(Cc2ccc(-c3ccc(-c4nc5ccccc5[nH]4)cc3)cc2)C1 (configuration not stated)	12.9	10.4	5.07
Cc1cc2c3c(N)nc(N)nc3ccc2n1C	6.53	10.4	5.15
CN(C)Cc1ccc(CN2CCN(CCOc3ccc(-c4ccc(Cl)cc4)cc3)CC2)o1	22.7	13.8	19.2
Cc1cccc(C)c1OC(=O)C(C)C(O)C1(Sc2ccccc2)CCN(C)CC1 (configuration not stated)	5.2	3.78	3.85
O=C(/C=C/c1ccc(Cl)c(Cl)c1)NCCCCCN1CCCC(c2c[nH]c3ccccc23)C1 (configuration not stated)	5.68	5.33	5.49
O=C(/C=C/c1ccc(Cl)c(Cl)c1)NCCCCCN1CCC(C(=O)Nc2ccc(Cl)cc2)CC1	1.92	0.72	2.78
Cc1cccc2nc(-c3ccc(-c4ccc(CNCC5CCCO5)cc4)s3)[nH]c12 (configuration not stated)	1.99	2.71	1.98
O=C(Cc1ccsc1)NCC(c1ccccc1Cl)c1c[nH]c2ccccc12 (configuration not stated)	6.27	5.24	4.67
N=C(N)Nc1ccc(Cc2ccc(NC(=N)N)cc2)cc1	-0.68	-0.57	0.58
CCc1ccc(C2CCN(CCCCNC(=O)c3ccc(-c4ccc(C#N)cc4)cc3)CC2)c(OCCO)c1	0.42	3.19	1.5
CN(C)c1ccnc2ccc(NC(=O)Nc3ccnc4ccccc34)cc12	1.93	2.58	1.09
O=C(/C=C/c1ccc(Cl)c(Cl)c1)N1CCC(CCCN2CCC(c3c[nH]c4ccccc34)CC2)CC1	70.7	51.2	-0.32
O=c1cc(NCCCNC2CCCc3c2cc(Cl)c(Cl)c3Cl)[nH]c2ccccc12 (configuration not stated)	-3.43	1.1	0.08
O=C(N[C@H]1CCN(Cc2ccc(OCCN3CCNCC3)c(Cl)c2)C1)c1ccc(Cl)c(Cl)c1	-1.27	-3.15	-2.23
Cc1cccc2nc(-c3cccc(-c4ccc(NC(=O)c5ccc(=O)[nH]n5)cc4)c3)[nH]c12	3.76	3.2	1.44
